Four compounds from PubChem BioAssay can be followed below.

The nature of assay [1]: chitosan synthesis blockers in C. neoformans – flow cytometry, Cibacron Brilliant Red staining (AID 1347148; call rule not given here;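 also: compound exposure lasted three days at 37 degrees C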). The note with it: Cryptococcus neoformans chitosan, stronger effect = lower value; at 10 µM unless noted.
Assay [2] can be described thus: blockers of polyQ-driven CASP3 activation – cell-based (AID 1583). The conditions noted are these: polyglutamine-induced caspase-3 activation, cell assay; stronger effect = higher value;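 tested at 10 µM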.
Assay [3] in a line: yeast 75Q aggregation reduction – 75Q-TubU reporter (AID 1593). The note with it: Yeast 75Q polyglutamine aggregation reporter.
Assay [4] can be described thus: restoration of touch response, mutant HTT neurons – whole organism, C. elegans mechanosensory neurons, N-terminal huntingtin (AID 1599). The conditions noted are these: C. elegans polyQ-huntingtin mechanosensory neurons, stronger effect = higher value.
Assay [5] can be described thus: blockers of cytochrome c efflux from mitochondria – biochemical, purified mitochondria (AID 1603).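 Also: mouse liver mitochondria challenged with calcium chloride; signal normalized to the plate average as 100%.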 The note with it: stronger effect = lower value.
Assay [6] in a line: polyglutamine aggregate formation blockers (AID 1604). The conditions noted are these: polyglutamine-induced protein aggregation inhibition assay; stronger effect = higher value; tested at 2.5 µM.
Assay [7] in a line: glutamate transport activators, MN-1 cells, MN-1 cell line (AID 1612).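 Also: tested at 1 µM final; 0% = mean of DMSO vehicle wells on each plate; positive means more glutamate uptake than control and negative means less.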 The note with it: MN-1 motor neuron cells, stronger effect = higher value.
Assay [8] in a line: 75Q-TubH aggregate inhibition, S. cerevisiae, yeast (AID 1616). The note with it: S. cerevisiae 75Q-TubH polyglutamine aggregation suppression; stronger effect = higher value.
Assay [9] relates to Neuropilin-2 / VEGF-C interaction (human). Description: small molecules blocking Neuropilin-2/VEGF-C interaction – biochemical, microplate binding format, z-score (AID 743281; call rule not given here). The note with it: microplate NRP2/VEGF-C binding assay; stronger effect = lower value.
Assay [10] is described as follows: modulation of C. elegans fzo-1 (AID 1259413; call rule not given here;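 also: fzo-1 mutant C. elegans worms in liquid wells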). The conditions noted are these: C. elegans fzo-1 modulator screen, mean read-out; stronger effect = higher value.
A further assay has as its system R275C. Description: BK channel mutant inhibitors and activators – cell-based, U2OS BacMam, thallium flux, beta subunits, selectivity assay, profiling panel (AID 1259406).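 Also: initial slope of Thallos dye fluorescence rise after thallium is added; log ratio against the mean of 0.3% DMSO vehicle wells on the same plate.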 The note with it: U2OS BacMam BK variants, at 30 µM.
In the next assay the test system is R275C/beta1. The description is as above. The conditions noted are these: U2OS BacMam BK variants, at 30 µM.
A further assay has as its system R275C/beta2Delta. Described as above. The note with it: U2OS BacMam BK variants, at 30 µM.
A further assay concerns R275C/beta4. The assay is described as above. The note with it: U2OS BacMam BK variants, at 30 µM.

For some assays here: Potency and affinity values are given separately. Active and inactive are the calls of the source.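 The calls were made as follows, unless noted: active = thallium flux through the channel raised or lowered by more than 3 SD from vehicle-only wells, actives on both sides; inactive = the rest.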

Consider `CCCCC/C=C\C/C=C\C/C=C\C/C=C\CCCC(=O)NCC(=O)O`, for which the fold fluorescence in assay [1] is 3.73 (inactive).

On to `CN(C)C(=S)SSC(=S)N(C)C`, for which the inhibition in assay [2] turned out to be 37.5%. Besides, in assay [3], the score stood at 0.02. In addition, in assay [4], the rescue above control amounted to 2.19. Moreover, the cytochrome c release ratio in [5] turned out to be 3.47. For the same compound, the inhibition of aggregation in [6] was -16.7%. Moreover, the glutamate uptake change in assay [7] worked out at 7.76%. The compound further had an aggregation suppression score in [8] of 0.0152.

For the compound `COc1ccc2[nH]cc(CCN)c2c1`, the z-score in assay [9] was 0.413 (inactive). Further, the mean signal in assay [10] is 258 (inactive). Also, the log fold change Tl+ flux with R275C was -0.061 (inactive); in the assay with R275C/beta1 it was -0.0101 (inactive); with R275C/beta2Delta it was -0.00391 (inactive); with R275C/beta4 it was 0.0135 (inactive).

`COc1cc2c(cc1OC)[C@@]13CCN4CC5=CCO[C@H]6CC(=O)N2[C@H]1[C@H]6[C@H]5C[C@H]43`: the z-score in [9] was -0.249 (inactive). For the same compound, the mean signal in assay [10] is 265 (inactive). In addition, the log fold change Tl+ flux with R275C is -0.0395 (inactive); in the assay with R275C/beta1, 0.0112 (inactive); in the assay with R275C/beta2Delta, -0.0452 (inactive); in the assay on R275C/beta4 it was -0.00487 (inactive).
